Cycloheximide cs – counter-screen hit for Shiga toxin inhibitors, cycloheximide | cell reporter, cycloheximide protein synthesis inhibition counterscreen | max response, % | actives 12% (n = 300,000); in the data active means max response mostly above about 13%, no sharp cut-off; inactive means mostly below about 14%; further: read at 38.3 µM for the half of the compounds with a filed dose; 0% is about no effect
RE007 growth inh – less growth of the S. pombe RE007 Vpr strain; S. pombe RE007 Vpr strain, BacTiter-Glo ATP luminescence, 24 h; Potency, µM (series often up to 92.2 µM), inactives show at the highest dose activity change, negative = less growth, most hits filed as inhibitors; actives 0.21% (n = 360,000); active means well fitted falling curve with a large enough effect; inconclusive means small, poorly fitted or top-dose-only effect; inactive means no such curve, though single readings can be large or run the other way; further: potency means the concentration at half of the fitted maximal effect; on the % scale 0 is the no-effect control and ±100 the full control effect; nearly all actives have a fitted effect of over 50% in size
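Fission yeast strain RE007, carrying one chromosomally integrated HIV-1 vpr copy, was seeded at OD 0.01 in PMG+AL medium with 23 nL pinned compound. After 24 h at 30 °C and 99% humidity, viability was read by BacTiter-Glo luminescence.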
Shiga inhibitor – Shiga toxin inhibition; inhibition, % at 38.7 µM; Vero cells, Shiga toxin protein synthesis inhibition reporter; actives 9.2% (n = 290,000); AID 2315; in the data active means inhibition mostly above about 28%, no sharp cut-off; inactive means mostly below about 43%; further: 0% is about no effect
Giardia FBPA inh – blocks Giardia fructose-bisphosphate aldolase activity; A8B2U2; purified Giardia FBPA; Potency, µM (top dose mostly 59.6 µM), for the others: at the top dose activity, negative = inhibition, most hits filed as inhibitors; actives 0.71% (n = 290,000); AID 2451; further: potency means the concentration at half of the fitted maximal effect; on the % scale 0 is the no-effect control and ±100 the full control effect; nearly all actives have a fitted effect of over 55% in size
Target sequence (A8B2U2 whole entry, looked up): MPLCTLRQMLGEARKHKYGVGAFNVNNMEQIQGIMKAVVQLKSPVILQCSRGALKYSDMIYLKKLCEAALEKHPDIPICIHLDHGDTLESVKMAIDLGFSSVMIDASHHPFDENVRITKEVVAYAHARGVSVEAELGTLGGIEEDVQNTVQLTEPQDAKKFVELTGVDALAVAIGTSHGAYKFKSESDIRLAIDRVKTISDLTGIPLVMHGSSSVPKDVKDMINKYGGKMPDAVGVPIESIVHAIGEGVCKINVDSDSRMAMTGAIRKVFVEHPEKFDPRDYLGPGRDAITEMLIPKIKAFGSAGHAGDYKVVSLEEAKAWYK
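40 nM FBPA preincubated 10 min at RT with compound (up to 57.5 uM final), then substrate plus GAPDH/TPI/NAD/arsenate coupling and diaphorase/resazurin added. Fluorescence read after 20 min at RT, 525/598 nm.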
Tb PYK inh – inhibitors of Trypanosoma brucei pyruvate kinase; Q57TT1; TbPYK enzyme, Kinase-Glo Plus ATP luminescence, 45 min; Potency, µM (series often up to 76.8 µM), for the others: top-dose activity, negative = inhibition, usual class: inhibitors; actives 0.12% (n = 410,000); further: potency means the concentration at half of the fitted maximal effect; on the % scale 0 is the no-effect control and ±100 the full control effect; nearly all actives have a fitted effect of over 50% in size
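Luminescence from Kinase-Glo Plus, added after a 45-minute room-temperature reaction, served as the end-point read-out. The enzyme and substrate were preincubated with compound before ADP (130 uM final) initiated turnover. Concentration-effect curves came from normalized qHTS data.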
LmPK inhibitor – inhibitors of Leishmania mexicana pyruvate kinase. Potency, µM (highest dose often 57.5 µM), for the others: at the top dose activity change, negative = inhibition, most hits filed as inhibitors. Q27686. purified LmPK, Kinase-Glo ATP luminescence, 1 h. AID 1721. actives 0.37% (n = 290,000); further: potency means the concentration at half of the fitted maximal effect; on the % scale 0 is the no-effect control and ±100 the full control effect
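Pyruvate kinase activity monitored as ATP production (luciferase luminescence). Conditions: 0.1 nM enzyme, 0.5 mM PEP, 0.1 mM ADP, 1 h, RT; normalized against uninhibited and no-enzyme wells.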
The depositor's hits bear a star. Only a selection was taken, and hits are over-represented in it overall. Unless noted, the call rests on the fitted dose curve; in most records, active means well fitted curve in the direction sought with a large enough effect; inconclusive means small, poorly fitted or top-dose-only effect, or another doubt; inactive means no such curve, though single readings can be large; an effect the other way counts as inactive or inconclusive.

Results for O=C(c1ccco1)c1cn(Cc2ccc(Cl)cc2)c2ccccc12 ?
Cycloheximide cs: 23*; RE007 growth inh: 2%; Shiga inhibitor: 38; Giardia FBPA inh: -4%; Tb PYK inh: 7%; LmPK inhibitor: 11%

Results for O=C(NCc1ccccn1)Nc1cccc(Cl)c1 ?
Cycloheximide cs: 29*; RE007 growth inh: 7%; Shiga inhibitor: 43*; Giardia FBPA inh: 0%; Tb PYK inh: 2%; LmPK inhibitor: 8%

What do the screens show for `COC(=O)Cn1c(=NC(=O)c2nc3ccccc3s2)sc2cc(S(C)(=O)=O)ccc21`?
Cycloheximide cs: 17*; Shiga inhibitor: 15; Giardia FBPA inh: 1%; LmPK inhibitor: -1%

Results for O=C(CNc1cc(S(=O)(=O)N2CCCC2)ccc1OCC(F)(F)F)Nc1ccc(SC(F)F)cc1 ?
Cycloheximide cs: 21*; RE007 growth inh: 11%; Shiga inhibitor: 53; Giardia FBPA inh: -8%; Tb PYK inh: 4%; LmPK inhibitor: 2%

Results for CC(=O)Nc1nonc1NC(C)=O ?
Cycloheximide cs: -3; RE007 growth inh: -9%; Shiga inhibitor: -17; Giardia FBPA inh: 1%; Tb PYK inh: 2%; LmPK inhibitor: 2%

Results for O=C(N/N=C/C(Cl)=C\c1ccccc1)c1cnccn1 ?
Cycloheximide cs: 53*; RE007 growth inh: -14%; Shiga inhibitor: 132*; Giardia FBPA inh: -10%; Tb PYK inh: 4%; LmPK inhibitor: -5%

How did CCOc1ccc(C2CC(=O)n3nc(-c4ccc(C)cc4)nc3S2)cc1 (stereo not drawn) do in these assays?
Tb PYK inh: 2%

How did O=C1/C(=C\c2ccco2)SC(=S)N1C1CCCCC1 do in these assays?
Cycloheximide cs: -4; Giardia FBPA inh: -6%; LmPK inhibitor: 2%

How did Clc1cccc(CSc2ccc(-c3ccco3)nn2)c1 do in these assays?
Cycloheximide cs: 31*; RE007 growth inh: -25%; Shiga inhibitor: 61*; Giardia FBPA inh: -1%; Tb PYK inh: -11%; LmPK inhibitor: -2%

How did Cc1cc(F)ccc1NCc1ccc([N+](=O)[O-])cc1 do in these assays?
Cycloheximide cs: 30*; RE007 growth inh: 25%; Shiga inhibitor: 71*; Giardia FBPA inh: -7%; Tb PYK inh: 6%; LmPK inhibitor: -4%

What do the screens show for `CN1CCN(c2ccnc(-c3ccoc3)n2)CC1`?
Giardia FBPA inh: -10%

What do the screens show for `S=c1[nH]c(-c2ccccc2)cn1/N=C/c1cccs1`?
Cycloheximide cs: 32*; RE007 growth inh: -2%; Shiga inhibitor: 45*; Giardia FBPA inh: 0%; Tb PYK inh: inconclusive; LmPK inhibitor: inconclusive

How did CCCCNC(=O)C1CC(c2cccc(F)c2)=NO1 (stereo not drawn) do in these assays?
Cycloheximide cs: 33*; RE007 growth inh: 0%; Shiga inhibitor: 58*; Giardia FBPA inh: 8%; Tb PYK inh: 2%; LmPK inhibitor: -6%

What do the screens show for `O=C1CC(c2ccccc2)Cc2[nH]c(=O)c(C(=O)Nc3cccc(F)c3)cc21` (stereo not drawn)?
Tb PYK inh: 2%

Results for O=C(O)c1ccc(CS(=O)(=O)c2ccc(Br)cc2)cc1 ?
Cycloheximide cs: -3; RE007 growth inh: 9%; Shiga inhibitor: 20; Giardia FBPA inh: 1%; Tb PYK inh: -1%; LmPK inhibitor: 3%

What do the screens show for `C(=N\N1CCOCC1)/c1cccs1`?
Cycloheximide cs: -1; RE007 growth inh: 1%; Shiga inhibitor: 7; Giardia FBPA inh: 0%; Tb PYK inh: 4%; LmPK inhibitor: -1%

What do the screens show for `Cc1ccc(NC(=O)COC(=O)Cn2nc(C)c([N+](=O)[O-])c2C)c([N+](=O)[O-])c1`?
Cycloheximide cs: 28*; RE007 growth inh: -19%; Shiga inhibitor: 45; Giardia FBPA inh: -11%; Tb PYK inh: -5%; LmPK inhibitor: 5%

How did O=c1[nH]c2ccccc2nc1-c1c[nH]c2ccccc12 do in these assays?
Cycloheximide cs: 26*; RE007 growth inh: -1%; Shiga inhibitor: 34; Giardia FBPA inh: 14%; Tb PYK inh: 6%; LmPK inhibitor: 0%

Source: PubChem BioAssay (National Center for Advancing Translational Sciences (NCATS))
